Records with an inconclusive call do not appear. Where a call stands in place of a potency, no number is given. Activity calls are given as the source filed them. Calls follow the shape of the dose curve; as a rule, active = well fitted antagonist curve with a large enough effect in the main read-out, with a control signal flat; inconclusive = small, poorly fitted or top-dose-only effect; inactive = no such curve, though single readings can be large or run the other way.
biological target: Neuropeptide S receptor (Homo sapiens) (UniProt Q6W5P4); experiment: Confirmation Concentration-Response Assay for Antagonists of the Neuropeptide S Receptor: Calcium Signal Transduction, SAR for Probe; settings: CHO-NPSR cells, NPS-induced calcium fluorescence, FDSS; series mostly up to 19.3 µM
Description: NIH Chemical Genomics Center [NCGC] NIH Molecular Libraries Probe Production centers Network [MLPCN] MLPCN Grant: X01-DA026210-01 Assay Submitter (PI): Heilig, Markus Alexander NCGC Assay Overview: Neuropeptide S receptor (NPSR), previously known as GPR154, is a recently de-orphanized G protein coupled receptor. Its endogenous ligand is the 20 amino acids peptide Neuropeptide S (NPS). […] NPS and its receptor are found in various tissues. Specifically they are highly expressed in brain areas that have been implicated in modulation of arousal, stress and anxiety. Central administration of NPS in mice produces an unusual profile of activity by inducing wakefulness and arousal, while at the same time suppressing anxiety. Therefore, NPSR may represent a novel drug target for the treatment of sleep and anxiety disorders. To identify NPSR antagonists, we developed a cell-based assay with transfected NPS receptor. NPS can stimulate the production of cAMP as well as release intracellular calcium in Chinese hamster ovary cells stably expressing NPS receptor. This change in intracellular calcium can be detected using a calcium indicator dye on a calcium imaging plate reader system (FDSS).
NCGC Assay Protocol Summary: A Chinese hamster ovary (CHO) cell line stably expressing the NPS receptor (CHO-NPSR) was obtained from Dr. Heilig lab at NIAAA and maintained in F-12 Kaighn's media (Invitrogen, Carlsbad, CA, 21127) supplemented with 10 % FBS, 100 units/ml penicillin, 100 ug/ml streptomycin and 250 ug/ml geneticin at 37C, 5% CO2 in a humidified atmosphere. Before the assay, aliquots of cells were frozen and stored at -135C. The assay was performed on a FDSS-7000 kinetic plate reader in 1536-well format. For both agonist (1-220s) and antagonist (221-400s) phases, the maximums of kinetic fluorescence responses were converted separately into text files using the instrument's software data export utility. Data for agonist response were normalized to the controls for basal activity (DMSO only) and 100% activation (NPS). […] AC50 values were determined from concentration-response data modeled with the standard Hill equation. NPS 1536-well FDSS assay protocol: (1) Frozen CHO-NPSR cells were thaw, washed once with fresh media and resuspended in F-12 Kaighn's media supplemented with 10 % FBS, 100 units/ml penicillin and 100 ug/ml streptomycin. Cells were plated at 3 ul/well (1200 cells) to black, clear-bottom, tissue-culture treated 1536-well plates, and then cultured at 37C, 5 % CO2 for 16 to 30 hours. (2) Add 3 ul of calcium dye (from High Performance PBX Calcium Assay Kit, BD Biosciences). The calcium dye was prepared according to the manufactory's instruction. (3) Incubation at 37C, 5 % CO2 for 60 to 120 min. (4) Load plates to FDSS-7000. The following steps were performed on FDSS-7000. (5) Record fluorescent background (Ex 480 nm, Em 520-560 nm) for 10 s. (6) Add 23 nl/well of compound in DMSO solution. The final titration for each compound was between 0.6 nM and 46 uM. Record agonist response for 210 s. (7) Add 2 ul of stimulation reagent (1X HBSS buffer, 0.1% BSA, 60 nM NPS). Record antagonist response for 140 s. Keywords: MLSMR, MLPCN, NIH Roadmap, qHTS, NCGC, NPS, Neuropeptide S Antagonists

Neuropeptide S receptor (Homo sapiens), sequence (Q6W5P4 whole entry, looked up): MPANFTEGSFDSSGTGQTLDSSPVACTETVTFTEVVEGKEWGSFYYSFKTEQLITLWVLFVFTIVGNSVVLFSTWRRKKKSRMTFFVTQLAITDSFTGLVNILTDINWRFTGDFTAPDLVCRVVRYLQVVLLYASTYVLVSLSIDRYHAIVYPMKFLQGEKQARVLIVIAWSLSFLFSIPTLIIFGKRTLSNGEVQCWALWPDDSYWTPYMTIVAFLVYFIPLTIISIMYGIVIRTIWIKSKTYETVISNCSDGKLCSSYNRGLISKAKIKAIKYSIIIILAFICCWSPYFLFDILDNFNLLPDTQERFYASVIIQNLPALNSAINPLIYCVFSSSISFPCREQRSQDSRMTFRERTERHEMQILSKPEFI

SMILES	Potency
COc1cc(/C=C2\SC(c3ccc(C)cc3)=NC2=O)cc(OC)c1O	inactive
CCOC(=O)c1cnc(-n2nc(C)cc2C)nc1NC1CCCC1	2820 nM (active)
COc1cccc(C2c3c(ncn(-c4ccc(C(C)(C)C)cc4)c3=N)Oc3ccc4ccccc4c32)c1 (stereo not given)	5520 nM (active)
Cc1c(P(=S)(c2ccccc2)c2ccccc2)c2ccccc2n1Cc1ccccc1	inactive
COc1cccc(C2c3c(ncn(-c4ccccc4-c4ccccc4)c3=N)Oc3ccc4ccccc4c32)c1 (stereo not given)	inactive
C/C(=N\NC(=S)NC1CCCCC1)c1c(F)cccc1F	inactive
NC(=O)OCC(COC(N)=O)c1ccccc1	inactive
COc1cccc(N2CCN(c3ncnc4c3[nH]c3ccc(F)cc34)CC2C)c1 (stereo not given)	631 nM (active)
O=C(/C=C/c1ccco1)NC(=S)Nc1nc(-c2ccc3ccccc3c2)cs1	inactive
COc1ccc(C2c3c(N)nc(CCc4ccccc4)nc3Oc3ccc4ccccc4c32)cc1OC (stereo not given)	inactive
COc1ccc(C2c3c(n(CCc4ccccc4)cnc3=N)Oc3ccc4ccccc4c32)cc1OC (stereo not given)	inactive
CCC(C)(CCN1CCOCC1)N(Cc1cc2ccccc2n(C)c1=O)C(=O)C1CCCCC1 (stereo not given)	110 nM (active)
O=P(c1ccccc1)(c1ccccc1)c1cnc2ccccn12	inactive
Cc1nnc(NC(=O)c2cccc(S(=O)(=O)N3CCc4ccccc43)c2)s1	inactive
Cc1oc2c(c1C(=O)NCc1cccnc1)C(=O)c1ccccc1C2=O	inactive
COc1cccc(C2c3c(ncn(-c4cccc(F)c4)c3=N)Oc3ccc4ccccc4c32)c1 (stereo not given)	220 nM (active)
CN(C)c1nc(=Nc2cccc(Cl)c2)ss1	inactive
COc1cccc(C2c3c(ncn(-c4ccc(Br)cc4)c3=N)Oc3ccc4ccccc4c32)c1 (stereo not given)	2760 nM (active)
Cc1c(P(=S)(c2ccccc2)c2ccccc2)c2ccccc2n1CCc1ccccc1	inactive
COc1cccc(C2c3c(ncn(-c4ccc(F)cc4)c3=N)Oc3ccc4ccccc4c32)c1 (stereo not given)	3480 nM (active)

SMILES	Potency
Cn1nc(-c2ccc(Cl)cc2)nc2c(=O)n(C)c(=O)nc1-2	inactive
COc1cccc(C2c3c(ncn(-c4cccnc4)c3=N)Oc3ccc4ccccc4c32)c1 (stereo not given)	2760 nM (active)
COc1cccc(C2c3c(ncn(-c4ccncc4)c3=N)Oc3ccc4ccccc4c32)c1 (stereo not given)	4380 nM (active)
CCCN1C(=O)/C(=C\C=C2/C=CN(CC)c3ccccc32)SC1=S	inactive
COc1ccc(-n2cnc3c(c2=N)C(c2cccc(OC)c2)c2c(ccc4ccccc24)O3)cc1 (stereo not given)	4380 nM (active)
CCCCCN1C=CC=C/C1=C\C=C(C#N)C#N	inactive
COc1ccc(C2C3=C(N=CN(CCN4CCOCC4)C3N)Oc3ccccc32)cc1OC (stereo not given)	inactive
Cc1c(P(=S)(c2ccccc2)c2ccccc2)[n+]2ccccc2n1CC(=O)c1ccccc1	2760 nM (active)
COc1cccc(C2c3c(ncn(-c4cccc(OC)c4)c3=N)Oc3ccc4ccccc4c32)c1 (stereo not given)	5520 nM (active)
Cn1cc(P(=O)(c2ccccc2)c2ccccc2)c2ccccc21	inactive
COc1ccc(C2c3c(nc(CCCc4ccccc4)[nH]c3=O)Oc3ccc4ccccc4c32)cc1OC (stereo not given)	inactive
COc1ccc(C2c3c(N)nc(Cc4ccccc4)nc3Oc3ccc4ccccc4c32)cc1OC (stereo not given)	inactive
Cc1c(C(O)(c2ccccc2)c2ccccc2)[n+]2ccccc2n1C	inactive
Cc1ccc(NC(=S)NNC(C)(C)C)cc1	inactive
COc1cccc(C2c3c(ncn(-c4ccc(NC(C)=O)cc4)c3=N)Oc3ccc4ccccc4c32)c1 (stereo not given)	5520 nM (active)
COc1cccc(C2c3c(ncn(-c4ccc(C)cc4)c3=N)Oc3ccc4ccccc4c32)c1 (stereo not given)	3480 nM (active)
CC(=O)c1sc(N/N=C\c2ccccc2O)nc1C	1120 nM (active)
NC(=S)N/N=C/c1ncc(C(F)(F)F)cc1Cl	inactive
CCC(C)n1c(=O)c(C(=O)Nc2ccccc2S(N)(=O)=O)c(O)c2ccccc21 (stereo not given)	inactive
COc1cccc2sc(Nc3nc(-c4ccccn4)cs3)nc12	3160 nM (active)

Reference: PubChem BioAssay AID2567 (National Center for Advancing Translational Sciences (NCATS), 2010)
